C diff HTS: blocks growth of Clostridium difficile | growth activity, negative = inhibition, % at 16 µg/mL (by protocol) | 86,000 compounds, 0.25% hits | AID 1259249 | Clostridium difficile clinical isolate growth, OD600, 24 h; stronger effect = lower value;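 active = mean growth activity at or below -80% and every replicate also at or below -80%; inconclusive = mean at or below -80% but some replicate above -80%; inactive = mean growth activity above -80%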;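 note: 0% = DMSO wells and -100% = levofloxacin 16 µg/mL wells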
Pf Dd2 inh: inhibitors of Plasmodium falciparum Dd2 growth; P. falciparum Dd2 growth, SYBR Green, 72 h; stronger effect = lower value; activity change, % at 10 µM; 94,000 compounds, 2.3% hits; AID 1159554; in the data active = activity change below about -80%; inconclusive = no clear call, values can overlap the other calls
T cruzi growth: inhibitors of T. cruzi proliferation | T. cruzi beta-gal in NIH3T3, GalScreen luminescence, 90 h | inhibition, % at 8.34 µM | 77,000 compounds, 5.9% hits | AID 624255;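 active = mean inhibition above about 93%, with at least 55% of replicates each passing it, limit read from the data, passing the limit was not always enough; inconclusive = only one of those two conditions holds; inactive = neither condition holds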
An asterisk follows results filed as active; ? = inconclusive; · = no result shown; ! = a repeat was not active. In the library only some 6.7% were active in any assay of this set; here they are far more common.

SMILES	C diff HTS	Pf Dd2 inh	T cruzi growth
O=C([C@H]1[C@H](CO)[C@H]2Cn3c(ccc(-c4cccnc4)c3=O)[C@@H]1N2CCC(F)(F)F)N1CCCCC1	-0.6	3.6	-2.3
COc1ccc2c3c(n(C)c2c1)[C@H](CO)N(C(=O)Nc1ccc(F)cc1)CC31CCN(C(=O)c2ccc3c(c2)OCO3)CC1	-12.6	-88.2*	·
C[C@@H]1CN([C@H](C)CO)C(=O)c2cccc(NC(=O)CCCCCC(=O)Nc3ccccc3N)c2O[C@H]1CN(C)CC1CC1	-4.3	-74.8	·
C[C@H](CO)N1C[C@H](C)[C@H](CN(C)Cc2ccc(F)cc2)Oc2ncc(/C=C/c3ccccc3)cc2C1=O	26.1	-63.3	·
Cc1ccccc1S(=O)(=O)N1CC(=O)N2[C@H](C1)[C@@H](c1ccc(C#CCC(C)C)cc1)[C@@H]2CO	10.5	-74.3	·
C[C@H]1CN([C@@H](C)CO)C(=O)c2c(c3ccccc3n2C)-c2ccccc2CO[C@H]1CN(C)C(=O)Nc1ccc(-c2ccccc2)cc1	2.4	-88.7*	·
C[C@@H]1CN([C@H](C)CO)C(=O)c2cc(-c3cccnc3)cnc2O[C@H]1CN(C)C(=O)c1ccccc1F	3.0	20.0	3.8
C[C@H]1CN([C@@H](C)CO)S(=O)(=O)c2ccc(/C=C/c3ccccc3)cc2O[C@H]1CN(C)Cc1cccnc1	4.0	-81.6*	·
C[C@@H]1CN([C@H](C)CO)C(=O)c2cccc(NC(=O)CCCCCC(=O)Nc3ccccc3N)c2O[C@H]1CN(C)S(=O)(=O)c1ccc(Cl)cc1	-5.8	-80.0	91.9
CS(=O)(=O)N1[C@@H]2c3ccc(C4=CCCC4)c(=O)n3C[C@@H]2[C@@H](CO)[C@@H]1C(=O)NCCc1ccncc1	1.0	·	87.7
C[C@@H]1CCCCO[C@H](CN(C)Cc2ccc(Cl)c(Cl)c2)[C@@H](C)CN([C@@H](C)CO)C(=O)c2cc(NC(=O)Nc3ccc(C(F)(F)F)cc3)ccc2O1	21.8	-86.4*	26.4
C[C@H]1CN([C@@H](C)CO)C(=O)Cc2cc(NC(=O)Cn3cnnn3)ccc2O[C@H]1CN(C)C(=O)Nc1ccc(F)cc1	·	21.3	19.5
N#Cc1ccc(-c2ccc(C3[C@@H]4CN(C(=O)C5CCC5)C[C@H]3N4)cc2)cc1 (stereo partly drawn)	-1.1	-90.9*!	·
O=C(NCC[C@@H]1CC[C@@H](NS(=O)(=O)c2cccc(F)c2)[C@@H](CO)O1)C1CCOCC1	2.2	·	·
COc1ccccc1-c1ccccc1[C@H]1[C@H](C#N)N(C(=O)C2CC2)[C@H]1CO	-10.2	22.2	·
CCS(=O)(=O)N[C@H]1CC[C@@H](CC(=O)NCc2ccccn2)O[C@H]1CO	·	-6.9	-26.7
C[C@H](CO)N1C[C@H](C)[C@@H](CN(C)C(=O)c2ccncc2)Oc2ncc(C#CC3CCCC3)cc2C1=O	·	18.8	·
C[C@H]1CN([C@@H](C)CO)S(=O)(=O)c2ccc(C3=CCCC3)cc2O[C@@H]1CN(C)C(=O)c1ccc(F)cc1	4.9	-53.2	·
C[C@H]1CN([C@@H](C)CO)C(=O)c2cc(NC(=O)Nc3ccc(F)cc3)ccc2O[C@@H]1CN(C)Cc1ccccc1	6.5	38.6	32.3
C[C@@H](NC(=O)C[C@H]1CC[C@H]2[C@@H](COC[C@H](O)CN2C(=O)Nc2cc(Cl)cc(Cl)c2)O1)c1ccccc1	·	-9.0	85.1
O=C(NCC[C@H]1CC[C@H](NS(=O)(=O)c2ccc(F)cc2)[C@@H](CO)O1)Nc1ccc(F)cc1	3.1	2.9	·
COc1ccc(NC(=O)Nc2ccc3c(c2)CC(=O)N([C@@H](C)CO)C[C@@H](C)[C@H](CN(C)CC2CC2)O3)cc1	-3.1	-40.7	25.9
Cc1cccc(-c2ccc(C3[C@@H]4CN(Cc5cccc(F)c5)C[C@H]3N4)cc2)c1 (stereo partly drawn)	-96.9*	14.7	·
C[C@@H]1CN([C@H](C)CO)C(=O)c2cc(C#CC3CC3)cnc2O[C@@H]1CN(C)C(=O)c1ccncc1	·	57.7	-7.7
CCCNC[C@@H]1[C@@H](c2ccc(C3=CCCCC3)cc2)[C@@H](CO)N1C(=O)C1CCC1	8.9	-72.9	·
SMILES	C diff HTS	Pf Dd2 inh	T cruzi growth
C[C@@H]1CN([C@@H](C)CO)C(=O)c2cc(NC(=O)CCC(F)(F)F)ccc2O[C@@H](C)CCCCO[C@@H]1CN(C)S(=O)(=O)c1ccc(Cl)cc1	-7.4	-85.6*	39.2
CCCN(C)C[C@@H]1OCCCC[C@@H](C)Oc2ccc(NS(=O)(=O)c3ccc(C)cc3)cc2C(=O)N([C@H](C)CO)C[C@H]1C	6.0	-88.6*	53.7
C[C@@H]1CCCCO[C@@H](CN(C)C(=O)Nc2cccc3ccccc23)[C@@H](C)CN([C@@H](C)CO)C(=O)c2cc(NC(=O)Nc3ccc(C(F)(F)F)cc3)ccc2O1	6.0	-91.2*	·
CO[C@@H]1CN(C)C(=O)c2ccc(NC(=O)c3ccc(-c4ccccc4)cc3)cc2OC[C@@H](C)NC[C@H]1C	41.7	-86.8*	·
COc1ccc(C#Cc2ccc3c(c2)[C@@H]2[C@@H](CCN2C(=O)c2cnccn2)[C@@H](CO)N3)cc1	78.0	-24.4	82.0
COc1ccc2c3c([nH]c2c1)[C@H](CO)N(C(=O)Nc1ccc(F)cc1)CC31CCN(Cc2cc(-c3ccccc3)on2)CC1	3.6	-87.1*	·
O=S(=O)(c1cccs1)N1CCCCN2[C@@H](CO)[C@@H](c3ccc(/C=C/c4ccccc4)cc3)[C@@H]2C1	54.7	-29.4	73.8
C[C@H]1CCCCO[C@H](CN(C)Cc2ccncc2)[C@@H](C)CN([C@@H](C)CO)C(=O)c2cc(NC(=O)Cc3ccccc3)ccc2O1	-2.9	-3.3	80.6
C[C@@H]1CCCCO[C@@H](CN(C)C(=O)CCCN(C)C)[C@H](C)CN([C@H](C)CO)C(=O)c2cc(NC(=O)C3CCCCC3)ccc2O1	-1.6	6.6	-16.3
CC=Cc1ccc2n(c1=O)C[C@@H]1[C@@H](CO)[C@H](C(=O)N3CCOCC3)N(Cc3ccccc3OC)[C@H]21 (mixture of isomers)	-6.3	·	-52.4
Cc1ccccc1S(=O)(=O)N1CC[C@H]2[C@@H](CO)N(C)c3ccc(Br)cc3[C@H]21	-6.3	-58.1	68.6
C[C@H]1CN([C@@H](C)CO)S(=O)(=O)c2ccc(/C=C/c3ccccc3)cc2O[C@@H]1CN(C)Cc1cccnc1	2.1	-75.4	101.7
C[C@H]1CN([C@@H](C)CO)C(=O)c2cccc(NC(=O)c3nc4ccccc4s3)c2O[C@H]1CN(C)CC1CC1	0.0	-37.0	62.3
C[C@@H]1CN([C@@H](C)CO)C(=O)c2c(c3ccccc3n2C)-c2ccccc2CO[C@H]1CN(C)S(=O)(=O)c1cccc(F)c1	8.4	-67.0	91.0
C[C@@H]1CN([C@@H](C)CO)C(=O)c2cc(C#Cc3ccncc3)cnc2O[C@H]1CN(C)C(=O)c1ccccc1F	11.4	2.0	·
CCCC#Cc1ccc2c(c1)O[C@H](CN(C)C(=O)c1ccccc1F)[C@H](C)CN([C@H](C)CO)S2(=O)=O	16.7	-80.7*	33.3
COc1ccc(S(=O)(=O)Nc2ccc3c(c2)C(=O)N([C@@H](C)CO)C[C@@H](C)[C@@H](CN(C)S(=O)(=O)c2ccc(OC)cc2)OCCCC[C@H](C)O3)cc1	-0.2	-85.0*	63.1
C[C@@H]1CN([C@H](C)CO)S(=O)(=O)c2ccc(C#Cc3ccccc3)cc2O[C@@H]1CN(C)C(=O)C1CC1	4.0	-82.2*	47.9
